Assay outcomes deposited in PubChem BioAssay by National Center for Advancing Translational Sciences (NCATS).
Sampled rows, rich in hits. Any-hit rate of the full collection: about 18%.
PLK1 PBD block: inhibitors of human PLK1 polo-box domain binding | Potency, µM, for the others: max response, negative = inhibition, hits mostly inhibitors | AID 720504 | 360,000 compounds, 2.8% hits | Plk1 PBD binding of FITC phosphopeptide, fluorescence polarization; further: series mostly up to about 57 µM; nearly all actives have a fitted effect of over 65% in size
VDR inhibitor: blocks the human vitamin D receptor; P11473; VDR-SRC2-3 peptide fluorescence polarization, 2 h; Potency, µM, for inactives: max response, negative = inhibition, hits mostly inhibitors; 400,000 compounds, 0.93% hits; AID 504847
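Inhibition of the VDR/SRC2-3 peptide interaction is quantified by fluorescence polarization. Compounds (23 nl, pintool) incubate with the reagents for 2 hours at ambient room temperature.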
GCN5L2 inh: GCN5L2 (KAT2A) acetyltransferase inhibition; Q92830; GCN5L2 HAT assay, ThioGlo1 CoA-SH fluorescence; Potency, µM (doses to about 58.9 µM), for the others: top-dose activity change, negative = inhibition, most hits filed as inhibitors; 390,000 compounds, 0.21% hits; AID 504327
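Free CoA generated was detected with ThioGlo1 (50uM) fluorescence at Ex340nm/Em540nm, read immediately and after 20 min at room temperature. Enzyme, 20 nM in HEPES pH 7.5 buffer, saw compounds 15 min before adding 75uM H3(1-25) peptide and 70uM acetyl-CoA.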
TDP1 cell noCPT: qHTS for Inhibitors of human tyrosyl-DNA phosphodiesterase 1 (TDP1): qHTS in cells in absence of CPT; Potency, µM (series often up to 46.2 µM), for inactives: at the highest dose activity change, negative = growth inhibition, most hits filed as inhibitors; DT40 Tdp1-/- hTDP1 cells, no CPT, ATP luminescence, 48 h; 420,000 compounds, 15% hits; further: nearly all actives have a fitted effect of over 55% in size
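Cells were dispensed at 400 per well, compounds added by pin tool, plates incubated ≥48 hr at 37 °C, then CellTiter-Glo added for 30 min at room temperature before luminescence reading. Line: DT40 Tdp1-/- complemented with hTDP1; camptothecin omitted.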
TDP1 block: blocks human tyrosyl-DNA phosphodiesterase 1. Potency, µM (doses to about 130 µM), inactives show top-dose activity change, negative = inhibition, actives largely listed as inhibitors. Q9NUW8. recombinant TDP1, AlphaScreen DNA substrate cleavage. 350,000 compounds, 0.28% hits; further: nearly all actives have a fitted effect of over 40% in size
Target sequence (Q9NUW8 whole entry, looked up): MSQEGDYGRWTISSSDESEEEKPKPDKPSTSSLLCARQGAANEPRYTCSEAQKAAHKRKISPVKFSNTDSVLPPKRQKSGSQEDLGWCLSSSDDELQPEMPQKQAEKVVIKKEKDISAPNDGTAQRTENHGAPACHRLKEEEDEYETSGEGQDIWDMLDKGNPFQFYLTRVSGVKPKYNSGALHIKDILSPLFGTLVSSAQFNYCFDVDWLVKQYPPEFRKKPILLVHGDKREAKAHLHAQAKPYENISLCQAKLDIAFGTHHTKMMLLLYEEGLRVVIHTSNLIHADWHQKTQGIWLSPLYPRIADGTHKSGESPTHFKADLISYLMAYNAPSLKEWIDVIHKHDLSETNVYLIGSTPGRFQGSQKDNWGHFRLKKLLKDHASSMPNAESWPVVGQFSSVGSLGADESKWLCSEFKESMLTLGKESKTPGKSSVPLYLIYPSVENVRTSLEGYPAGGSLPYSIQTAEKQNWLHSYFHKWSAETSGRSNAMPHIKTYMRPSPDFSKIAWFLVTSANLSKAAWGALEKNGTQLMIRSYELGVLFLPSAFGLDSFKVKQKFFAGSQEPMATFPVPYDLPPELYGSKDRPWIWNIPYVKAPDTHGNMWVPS
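Recombinant human Tdp1 (E. coli-expressed, 1 nM final) preincubated with compounds 15 min at room temperature, then 5'-biotin/3'-phosphotyrosine-FITC DNA substrate (15 nM final) added for 5 min. AlphaScreen beads (10 ug/ml final) added 10 min; cleavage lowers signal.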
TDP1 cell CPT: growth inhibition of DT40 Tdp1-/-;hTDP1 cells with camptothecin (screen for TDP1 inhibitors). AID 686979. 420,000 compounds, 12% hits. Potency, µM (doses to about 46.2 µM), for the others: top-dose activity change, negative = growth inhibition, most hits filed as inhibitors. chicken DT40 Tdp1-/-;hTDP1 cells + 20 nM CPT, ATP luminescence, 48 h; further: nearly all actives have a fitted effect of over 55% in size
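Chicken DT40 Tdp1-/- cells complemented with human TDP1, 400 cells/well, exposed to compounds plus 20 nM camptothecin for at least 48 h at 37 C; viability read as ATP content by CellTiter-Glo luminescence.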
An asterisk follows results filed as active; ? = inconclusive; · = not tested or not shown; ! = not confirmed by another sample; [ ] = dose if it differs, or a comment. The call rests on the fitted dose curve; in most records, active means well fitted curve in the direction sought with a large enough effect; inconclusive means small, poorly fitted or top-dose-only effect, or another doubt; inactive means no such curve, though single readings can be large; an effect the other way counts as inactive or inconclusive. On the % scale 0 is the no-effect control and ±100 the full control effect; potency means the concentration at half of the fitted maximal effect.

SMILES | PLK1 PBD block | VDR inhibitor | GCN5L2 inh | TDP1 cell noCPT | TDP1 block | TDP1 cell CPT
CCCS(=O)(=O)NCc1c(C)ncc2c1CCN(C(=O)c1cccc(-c3ccccc3F)c1)C2 | · | · | · | ? | · | 7%[9.04 µM]
O=C(CCS(=O)(=O)c1cc(Br)cc2c1N(C(=O)C1CC1)CC2)N1CCN(c2cccc(C(F)(F)F)c2)CC1 | · | 5% | -3% | 18µM* | 2% | 16µM*
Cc1cc(-c2ccc(N=Nc3c(S(=O)(=O)O)cc4cc(S(=O)(=O)O)cc(N)c4c3O)c(C)c2)ccc1N=Nc1c(S(=O)(=O)O)cc2cc(S(=O)(=O)O)cc(N)c2c1O | · | ? | 11µM* | 9.4µM* | · | 9.4µM*
CN1CCC(=O)N([C@H](COc2ccccc2)Cc2ccccc2)CC1 | -1% | 10% | 0% | -4% | · | 19%
Cc1ccc(S(=O)(=O)Nc2ccccc2/C=N/c2nc3ccccc3n2C(C)C)cc1 | -14% | -18% | -14% | 21µM* | 5% | 18µM*
O=C1CCCN1CCCN=c1c([N+](=O)[O-])nn(-c2ccc(Cl)cc2)n1O | -12% | 17% | -8% | 6.5µM* | 3% | 3.3µM*
CC(C)(C)NC(=O)[C@@H]1CN(Cc2cccnc2)CCN1C[C@@H](O)C[C@@H](Cc1ccccc1)C(=O)N[C@H]1c2ccccc2C[C@H]1O | -11% | -4% | · | 12µM*! | · | ?
Cc1cc(CNC(=O)COc2ccc(F)cc2F)c2ccccc2n1 | -1% | -13% | -4% | ? | 0% | ?
COCc1c(C(=O)N2CCCC(C)C2)cnn1-c1nccc(-c2cc(C)sc2C)n1 (centres undefined) | · | · | · | -27% | · | -7%
O=C1NCCN1CCNc1nc(NCc2ccccc2)nc2ccsc12 | 4% | · | · | ? | · | ?
CC(C)Nc1ncnc2c1ncn2[C@H]1CN(C2CCCC2)C[C@@H](CO)O1 | -10% | · | · | 12% | · | -9%
Cc1cccc(C)c1NC(=O)COC(=O)c1ccccc1Nc1ccccc1 | -15% | -12% | 6% | 9.2µM* | 4% | ?
CCC1CCc2sc(C(=O)O)cc2C1 (centres undefined) | -8% | -10% | 0% | 1% | 4% | 1%
COc1ccc(Nc2c3ccccc3nc3ccccc23)cc1 | -17% | 9% | -16% | ? | 8% | ?
NCCCC[C@H]1CN=C(N)N1CCc1cccc2ccccc12 | -5% | -6% | · | -25% | · | 1%
COCC1CCCN(Cc2cn(Cc3ccccc3)nc2-c2cc3ccccc3o2)C1 (centres undefined) | -7% | 6% | -5% | ? | -3% | 26µM*
COc1ccc(N(C(=O)c2snc(C(N)=O)c2N)C(C(=O)NC2CCCC2)c2ccco2)cc1 (centres undefined) | 1% | -4% | -6% | ? | · | 3%
CCOc1ccc(NS(=O)(=O)c2cc3c(cc2C)N(C)CCO3)cc1 | 0% | -7% | 4% | 21µM* | · | 21µM*
CCC(=O)c1ccc(OCc2ccccc2)c(OC)c1 | 6% | -8% | -1% | ? | -1% | 14%
CC1(C(=O)NS(=O)(=O)Cc2ccccc2)CCN1C(=O)Cc1ccc(-c2ccccc2)cc1 (centres undefined) | -1% | · | · | -10% | · | 17%
O=S(=O)(Nc1nc(-c2sccc2Cl)cs1)c1cc(Cl)ccc1Cl | 17µM* | ? | ? | -22% | 8% | -22%
COc1cc(CNC[C@H]2O[C@@H](n3ccc(N)nc3=O)[C@H](O)[C@@H]2O)ccc1OCc1cccc(Cl)c1 | 2% | · | · | -3% | · | -1%
Cc1nc(N2CCN(C(=O)c3ccco3)CC2)c2oc3ccccc3c2n1 | -4% | 2% | -3% | 21µM* | 8% | 15µM*
Cc1ccc(N(CC(=O)N2CCCCCC2)S(C)(=O)=O)cc1 | -8% | · | · | 7% | · | 4%
COc1cc(CNCc2cc3ccc(F)cc3nc2N2CCOCC2)cc(OC)c1OC | · | · | · | -23% | · | -10%[9.04 µM]
SMILES | PLK1 PBD block | VDR inhibitor | GCN5L2 inh | TDP1 cell noCPT | TDP1 block | TDP1 cell CPT
O=C(COC(=O)c1nc(Cl)ccc1Cl)NC(=O)c1ccccc1 | -1% | 0% | 2% | -9% | 2% | -28%
O=C(CN1CCCC1)NC(c1ccccc1)c1ccccc1 | -4% | -2% | -3% | 16µM* | · | 21µM*
COC(=O)c1ccccc1Oc1ccc(NC(=O)CCCl)cc1 | -16% | -17% | -5% | ? | 0% | -26%
Cc1nc(N2CCN(c3ccccn3)CC2)c2c(C)c(C(=O)N3CCN(c4cccc(Cl)c4)CC3)sc2n1 | -13% | -2% | -19% | 21µM* | 9% | 15µM*
COc1cccc(-c2nc(CS(=O)(=O)CC(=O)NCCc3cc(OC)ccc3OC)c(C)o2)c1 | -19% | -14% | -2% | 18µM* | 6% | -22%
COc1cccc(OCc2nc3ccccc3n2Cc2ccccc2)c1 | · | 20% | -17% | 18µM* | 4% | ?
COc1cc(OC)cc(N2CC(C)(C)C2=O)c1 | 21µM* | -24% | -10% | ? | -2% | ?
Cn1c(SCc2ccc(F)cc2)nc2ccc(C(=O)NCc3ccc(Cl)cc3)cc21 | · | -9% | -16% | ? | 3% | ?
COc1ccc(CCNC(=O)c2cc(-c3ccccc3)c(N3CCOCC3)s2)c(OC)c1OC | 5% | 0% | -15% | 23µM* | 9% | 8.2µM*
O=C(Nc1nc2n(n1)C(c1ccccc1)C=C(c1ccc(Cl)cc1)N2)c1ccco1 (centres undefined) | · | -6% | -11% | 23µM* | · | 21µM*
Cc1ccc(C)c(NC(c2ccccc2)c2nnc(-c3ccccc3F)o2)c1 (centres undefined) | · | 14% | 5% | ? | 2% | ?
O=C1CCCc2cc(S(=O)(=O)N3CCCC(C(=O)NCc4ccc(Cl)cc4)C3)ccc2N1 (centres undefined) | · | 14% | -1% | · | -2% | ·
O=C(NCCO)c1cc2cc(Cl)cc(Cl)c2oc1=O | 13µM* | ? | ? | -2% | -3% | -24%
CCc1ccc(NC(=O)C(CC)n2nnc(C(=O)OC)c2C(=O)OC)cc1 (centres undefined) | · | 12% | -6% | -17% | 2% | -1%
C=C(C)Cn1c(N2CCN(c3ccc(OC)cc3)CC2)nc2c1c(=O)n(C)c(=O)n2C | 3% | -2% | -4% | 13µM* | 8% | 16µM*
CC(C)c1ccc(NC(=O)C2CCN(S(=O)(=O)c3cccc4nsnc34)CC2)cc1 | · | -24% | 2% | ? | 0% | ?
CCc1cc(C(=O)NCC(c2ccco2)N2CCCCC2)sc1C (centres undefined) | -8% | -15% | -1% | 15µM* | 3% | ?
